C diff growth: blocks growth of Clostridium difficile; AID 1259249; Clostridium difficile clinical isolate growth, OD600, 24 h; hits give low values; growth activity, negative = inhibition, % at 16 µg/mL (by protocol); 0.25% of 86,000 active;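 active means mean growth activity at or below -80% and every replicate also at or below -80%; inconclusive means mean at or below -80% but some replicate above -80%; inactive means mean growth activity above -80%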;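 further: 0% = DMSO wells and -100% = levofloxacin 16 µg/mL wells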
Pf Dd2 growth: inhibitors of Plasmodium falciparum Dd2 growth. P. falciparum Dd2 growth, SYBR Green, 72 h; hits give low values. AID 1159554. 2.3% of 94,000 active. activity change, % at 10 µM; in the data active means activity change below about -80%; inconclusive means no clear call, values can overlap the other calls
T cruzi growth-1: T. cruzi proliferation inhibition; 5.9% of 77,000 active; AID 624255; inhibition, % at 8.34 µM; T. cruzi beta-gal in NIH3T3, GalScreen luminescence, 90 h;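 active means mean inhibition above about 93%, with at least 55% of replicates each passing it, limit read from the data, passing the limit was not always enough; inconclusive means only one of those two conditions holds; inactive means neither condition holds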
T cruzi growth-2: Trypanosoma cruzi proliferation inhibition; shares compounds with T cruzi growth-1; T. cruzi beta-gal in NIH3T3, GalScreen luminescence, 90 h; inhibition, % at 8.35 µM; 72% of 5,600 active; AID 651739;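 active means mean replicate inhibition above about 95% and at least 55% of replicates individually reaching it, limit read from the data; inconclusive means only one of the two criteria is met; inactive means neither criterion is met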
T cruzi growth-3: blocks T. cruzi growth in NIH3T3 host cells; shares compounds with T cruzi growth-1; T. cruzi beta-gal in NIH3T3, GalScreen luminescence, 90 h; inhibition, % at 2.09 µM; 21% of 5,600 active;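 active means mean inhibition above about 95%, with at least 55% of replicates also reaching it, limit read from the data; inconclusive means meets just one of the two conditions; inactive means meets neither condition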;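 further: plate controls were neutral control median for no effect and positive control median for full effect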
3T3 cytotox: cytotoxicity in mouse NIH/3T3 fibroblasts | shares compounds with T cruzi growth-1 | NIH/3T3 viability, CellTiter-Glo ATP luminescence, 90 h | cytotoxicity (signal decrease), % at 8.35 µM | 14% of 5,600 active | AID 651742;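 active means mean signal decrease across replicates above about 35% based on untreated-well scatter, with enough replicates individually passing, limit read from the data; inconclusive means no rule stated though some were filed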;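 further: 0% = median of neutral control wells and 100% = median of positive control wells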
NIH3T3 tox 2: cytotoxicity in mouse NIH/3T3 fibroblasts | shares compounds with T cruzi growth-1 | inhibition, % at 24.9 µM | 56% of 5,600 active | NIH/3T3 viability, CellTiter-Glo ATP luminescence, 90 h;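 active means mean loss of cell viability signal at or above a set limit, and enough replicates individually reaching it; inconclusive means meets only the mean limit or only the replicate share; inactive means meets neither condition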;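 further: 0% = median of neutral control wells and 100% = median of positive control wells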
An asterisk follows results filed as active; ? = inconclusive; / = no result given. A selection: hits, their analogues and other compounds. The true share with any hit is near 6.7%.

SMILES | C diff growth | Pf Dd2 growth | T cruzi growth-1 | T cruzi growth-2 | T cruzi growth-3 | 3T3 cytotox | NIH3T3 tox 2
C[C@@H]1CN([C@H](C)CO)C(=O)c2cc(NS(=O)(=O)c3ccccc3)ccc2O[C@@H](C)CCCCO[C@@H]1CN(C)S(=O)(=O)c1ccc(Cl)cc1 | 1.2 | -74.4 | ? | / | / | / | /
CCCN1[C@H](C(=O)N[C@@H](C)c2ccccc2)[C@@H](CO)[C@@H]2Cn3c(cccc3=O)[C@@H]21 | -3.0 | -3.0 | / | / | / | / | /
C[C@H](CO)N1C[C@H](C)[C@H](CN(C)S(=O)(=O)c2ccccc2)OCCCC[C@H](C)Oc2ccc(NC(=O)Cc3ccccc3)cc2C1=O | / | -5.4 | / | / | / | / | /
CN1c2ccc(Br)cc2[C@H]2[C@H](CCN2S(=O)(=O)c2ccccc2F)[C@@H]1CO | 7.0 | 9.4 | 93.3* | 106.6* | 10.8 | 13.7 | 15.3
CC(C)C#Cc1ccc2c(c1)O[C@@H](CN(C)Cc1cccnc1)[C@@H](C)CN([C@@H](C)CO)S2(=O)=O | 6.9 | -48.5 | 97.2 | / | / | / | /
C[C@H](CO)N1C[C@H](C)[C@H](CN(C)C(=O)C2CCC2)Oc2ncc(C#Cc3cccc(F)c3)cc2C1=O | 2.2 | -49.9 | -90.6 | / | / | / | /
Cc1ccccc1S(=O)(=O)N1[C@H](C#N)[C@@H](c2ccccc2)[C@H]1CO | -4.3 | 28.3 | 18.9 | / | / | / | /
CN1C(=O)c2cc(NC(=O)NC3CCCC3)ccc2OC[C@@H]2O[C@H](CC(=O)NCC3CC3)CC[C@@H]21 | -11.7 | 8.7 | 2.3 | / | / | / | /
Cc1ccc(S(=O)(=O)N(C)C[C@H]2Oc3cc(C#CC4CCCC4)ccc3S(=O)(=O)N([C@@H](C)CO)C[C@H]2C)cc1 | 8.2 | -59.0 | 123.2* | 93.6 | 111.5* | 22.5 | 46.3*
Cc1ccc(S(=O)(=O)Nc2ccc3c(c2)C(=O)N([C@@H](C)CO)C[C@@H](C)[C@H](CN(C)S(=O)(=O)c2ccc(C)cc2)OCCCC[C@@H](C)O3)cc1 | / | -34.6 | 101.5* | 102.0* | ? | 0.4 | 12.8
COc1ccc(CN(C)C[C@@H]2OCCCC[C@H](C)Oc3ccc(NC(=O)Nc4ccc5c(c4)OCO5)cc3C(=O)N([C@@H](C)CO)C[C@@H]2C)cc1 | / | -68.5 | 102.1* | 100.1* | 91.1 | 68.1* | 80.3*
CO[C@H]1CN(C)C(=O)c2cc(NS(C)(=O)=O)ccc2OC[C@H](C)N(Cc2nccs2)C[C@H]1C | / | 1.1 | -2.9 | / | / | / | /
C[C@@H]1CN([C@H](C)CO)C(=O)c2cc(NS(=O)(=O)c3ccc(F)cc3)ccc2O[C@@H](C)CCCCO[C@@H]1CN(C)Cc1ccc2c(c1)OCO2 | / | -68.6 | 102.2* | 89.5 | 105.5* | 71.3* | 105.2*
C[C@H]1CN([C@@H](C)CO)C(=O)Cc2cc(NC(=O)Nc3ccc4c(c3)OCO4)ccc2O[C@@H]1CN(C)Cc1ccc(-c2ccccc2)cc1 | 55.0 | -43.2 | 55.3 | / | / | / | /
O=S(=O)(N[C@@H]1CC[C@H](CCn2cc(C3CC3)nn2)O[C@H]1CO)c1ccc(Cl)cc1 | -2.0 | -0.9 | 25.9 | / | / | / | /
CCc1cnc(N2[C@@H](C#N)[C@H](c3ccc(-c4cccc(F)c4)cc3)[C@@H]2CO)s1 | -37.1 | -12.8 | 82.5 | / | / | / | /
C[C@@H]1CCCCO[C@@H](CN(C)C(=O)c2ccccc2)[C@@H](C)CN([C@@H](C)CO)C(=O)c2cc(NC(=O)Nc3cccc4ccccc34)ccc2O1 | -2.8 | -14.0 | 22.1 | / | / | / | /
C[C@H](CO)N1C[C@H](C)[C@H](CN(C)Cc2ccncc2)Oc2cc(C#CCN(C)C)ccc2S1(=O)=O | 0.1 | 15.9 | 93.2 | / | / | / | /
C[C@@H]1CN([C@H](C)CO)S(=O)(=O)c2ccc(C3=CCCCC3)cc2O[C@@H]1CN(C)CC1CC1 | / | -50.0 | 66.8 | / | / | / | /
C[C@H]1CN([C@@H](C)CO)C(=O)Cc2cc(NS(=O)(=O)c3ccc(Cl)cc3)ccc2O[C@H]1CN(C)S(=O)(=O)c1ccc(Cl)cc1 | 18.0 | -73.8 | 61.1 | / | / | / | /
Cc1cccc(S(=O)(=O)N2C[C@@H]3[C@H](c4ccccc42)[C@H](CO)N3Cc2ccc3c(c2)OCO3)c1 | 2.9 | -46.0 | 108.5* | 100.8* | 108.4* | 24.1 | -30.9
C[C@@H]1CN([C@H](C)CO)C(=O)c2cc(NS(=O)(=O)c3cccs3)ccc2O[C@@H](C)CCCCO[C@@H]1CN(C)Cc1ccc(Cl)c(Cl)c1 | 3.4 | -38.4 | ? | 90.9 | 110.9* | 99.8* | 90.6*
CCCC#Cc1ccc2c(c1)O[C@@H](CN(C)CC1CC1)[C@@H](C)CN([C@@H](C)CO)S2(=O)=O | / | -61.7 | 31.0 | / | / | / | /
C[C@@H]1CCCCO[C@H](CN(C)Cc2ccc3c(c2)OCO3)[C@H](C)CN([C@H](C)CO)C(=O)c2cc(NC(=O)Nc3cccc4ccccc34)ccc2O1 | 21.7 | -84.4* | 135.5* | 107.0* | 117.8* | ? | 94.1*
CN1c2ccc(Br)cc2[C@H]2[C@H](CCN2C(=O)Nc2cc(F)ccc2F)[C@H]1CO | 56.1 | -4.8 | ? | 104.5* | 40.1 | 11.2 | 44.2*
SMILES | C diff growth | Pf Dd2 growth | T cruzi growth-1 | T cruzi growth-2 | T cruzi growth-3 | 3T3 cytotox | NIH3T3 tox 2
CO[C@@H]1CN(C)C(=O)c2ccc(NS(=O)(=O)c3ccc(Cl)cc3)cc2OC[C@H](C)NC[C@@H]1C | 2.6 | 23.4 | -18.1 | / | / | / | /
C[C@@H]1CN([C@@H](C)CO)C(=O)c2cc(C3=CCCC3)cnc2O[C@@H]1CN(C)Cc1cccc(F)c1 | 5.7 | -19.2 | ? | 110.0* | 74.8 | 8.6 | 7.6
Cn1cnc(S(=O)(=O)N2CCCCN3[C@@H](CO)[C@H](c4ccc(-c5ccccc5F)cc4)[C@@H]3C2)c1 | -8.8 | -22.6 | 31.2 | / | / | / | /
Cc1noc(C)c1S(=O)(=O)Nc1ccc2c(c1)CC(=O)N([C@@H](C)CO)C[C@@H](C)[C@H](CN(C)Cc1ccc(Oc3ccccc3)cc1)O2 | 65.1 | -69.8 | ? | 108.8* | 88.6 | -25.3 | 103.8*
C[C@@H]1CN([C@H](C)CO)C(=O)c2cccc(NC(=O)CCCCCC(=O)Nc3ccccc3N)c2O[C@H]1CN(C)Cc1ccncc1 | -3.1 | -18.9 | / | / | / | / | /
CO[C@H](CN(C)C(=O)Nc1ccc(Cl)cc1)[C@@H](C)CN(Cc1ccccc1Cl)[C@@H](C)CO | / | -28.6 | ? | 108.9* | 66.8 | 16.1 | 39.7*
C[C@@H]1CCCCO[C@@H](CN(C)S(=O)(=O)c2ccc(Cl)cc2)[C@H](C)CN([C@@H](C)CO)C(=O)c2cc(NC(=O)c3ccccc3)ccc2O1 | 1.6 | -69.5 | 71.1 | / | / | / | /
CC(C)C#Cc1ccc2c(c1)O[C@@H](CN(C)C(=O)Cc1ccccn1)[C@H](C)CN([C@H](C)CO)S2(=O)=O | -0.1 | -53.2 | 20.3 | / | / | / | /
C[C@H](CO)N1C[C@H](C)[C@H](CN(C)C(=O)Nc2ccc(F)cc2)Oc2cc(-c3cccc(C(=O)N(C)C)c3)ccc2S1(=O)=O | -0.5 | -53.6 | 17.6 | / | / | / | /
COc1ccccc1NC(=O)N1CC[C@H]2[C@@H]1c1cc(C#Cc3ccc(F)cc3)ccc1N(C)[C@H]2CO | 2.9 | -78.1 | 108.2* | 106.0* | 116.1* | 2.7 | 5.2
C[C@@H]1CN([C@@H](C)CO)C(=O)c2cc(C#CC3CCCC3)cnc2O[C@@H]1CN(C)C(=O)Nc1ccccc1 | 12.0 | -9.5 | 63.2 | / | / | / | /

Screening data deposited in PubChem by Broad Institute.
